About 4,000 (25%) of roughly 16,000 compounds were called active. Inconclusive results (about 26%) are left out. A selection follows. Values without a mark were called inactive. The call rests on the fitted dose curve; in most records, active means well fitted curve in the direction sought with a large enough effect; inconclusive means small, poorly fitted or top-dose-only effect, or effect the other way; inactive means no such curve, though single readings can be large or run the other way.
On the % scale 0 is the no-effect control and ±100 the full control effect.

The target in the experiment is Cytochrome P450 2C9 (Homo sapiens) (UniProt P11712). Description: Cytochrome panel assay with activity outcomes. The conditions noted are these: recombinant CYP, pro-luciferin dealkylation, luminescence, p450-cyp2c9; series mostly up to 57.1 µM.
Sequence of Cytochrome P450 2C9 (Homo sapiens) (P11712 whole entry, looked up): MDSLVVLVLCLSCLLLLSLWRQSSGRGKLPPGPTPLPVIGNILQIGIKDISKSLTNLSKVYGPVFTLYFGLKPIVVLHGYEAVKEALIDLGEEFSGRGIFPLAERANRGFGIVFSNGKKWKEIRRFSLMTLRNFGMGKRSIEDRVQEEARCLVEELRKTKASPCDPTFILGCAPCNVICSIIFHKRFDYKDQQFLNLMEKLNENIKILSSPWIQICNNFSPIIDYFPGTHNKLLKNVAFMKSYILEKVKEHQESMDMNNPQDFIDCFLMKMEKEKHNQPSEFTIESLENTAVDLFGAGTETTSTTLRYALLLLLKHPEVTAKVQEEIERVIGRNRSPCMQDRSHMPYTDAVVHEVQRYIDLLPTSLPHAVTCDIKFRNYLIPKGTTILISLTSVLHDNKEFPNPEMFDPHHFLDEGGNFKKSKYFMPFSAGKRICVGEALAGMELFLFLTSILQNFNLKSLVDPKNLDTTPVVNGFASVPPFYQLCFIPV
For the compound `CNc1nc(-c2ccccc2C(F)(F)F)nc2ccccc12`, the activity, negative = inhibition was 19.6% [at 2.29 µM].

With `c1cncc(CNc2ncnc3ccc(-c4ccoc4)cc23)c1`, the activity, negative = inhibition was 0.357% [at 2.29 µM].

By AC50 is commonly meant the concentration giving half of the maximal activity seen. Take `O=C(c1cnccn1)N1CCC2(CC1)CN(c1ccccn1)C2`: the AC50 result is “inactive”.

`C[C@H](C(=O)O)c1cccc(Oc2ccccc2)c1`: the activity, negative = inhibition is -0.647% [at 25.6 µM].

For the compound `CC(C)NC[C@H](O)c1cc(O)cc(O)c1`, the AC50 entry is “inactive”.

As for `N#Cc1ccc(C(c2nnnn2Cc2ccccc2)N2CCCC2)cc1` (configuration not stated), the AC50 result is “inactive”.

In the case of `CN1CCN(c2ncc3ncc(=O)n(-c4ccccc4)c3n2)CC1`, the AC50 entry was “inactive”.

On to `CN1CCN(CC(=O)N2c3ccccc3Sc3cc4ccccc4cc32)CC1`, for which the activity, negative = inhibition was 5.77% [at 11.4 µM].

Turning to `C/C(=N/OC(=O)c1cccc(Cl)c1)c1nccs1`, the AC50 entry is “inactive”.

With `Cc1cc(NC(=O)CSc2nc3ccsc3c(=O)n2Cc2ccccn2)n[nH]1`, the AC50 was 28.2 µM (active).

With `CC(C)(C)c1ccc(NS(=O)(=O)c2ccc(N)cc2)cc1`, the activity, negative = inhibition was -10.7% [at 11.4 µM].

With `NCCCc1c(-c2ccccc2)nc(N)[nH]c1=O`, the activity, negative = inhibition is -12.1% [at 11.4 µM].

For `Cc1ccc(C(=O)NCc2ccc(N3CCN(C(=O)OC(C)(C)C)CC3)cc2)cc1`, the AC50 result was “inactive”.

Consider `Cc1cc(C)nc(Nc2ncc(O)n2-c2ccccc2)n1`, for which the AC50 result was “inactive”.

`CCC(C(=O)NC(C)(C)C)N(C(=O)Cn1nnc(-c2cccs2)n1)c1cnc2ccccc2c1` (configuration not stated): the AC50 was 2.82 µM (active).

Take `O=C(CCN1C(=O)C2C3C=CC(C3)C2C1=O)Nc1ccc2ncccc2c1` (configuration not stated): the AC50 result is “inactive”.

Consider `CC(CC(=O)O)CC(=O)Nc1ccc(S(N)(=O)=O)cc1` (configuration not stated), for which the AC50 entry was “inactive”.

Consider `O=C(COC(=O)c1cccc(S(=O)(=O)N2CCOCC2)c1)Nc1nc(-c2ccccc2Cl)cs1`, for which the AC50 was 4.47 µM (active).

For `Cc1cc(N2CCOCC2)ccc1/C=C1\SC(=O)N(C(C)C)C1=O`, the AC50 was 31.6 µM (active).

In the case of `CC(C)(C)c1ccc(OCC(=O)O)c(Cl)c1`, the activity, negative = inhibition was -19.9% [at 11.4 µM].

Regarding `NS(=O)(=O)c1ccc(N=Nc2c(O)c(C(=O)O)cc3ccccc23)cc1`, the activity, negative = inhibition was -28.9% [at 11.4 µM].

`Cc1cccc(C)c1NC(=O)c1cc2c(=O)c3ccccc3oc2nc1C(F)(F)F`: the AC50 entry was “inactive”.

Take `CCOC(=O)N1CCN(C(=O)c2ccc3nc(N4CCC(C)CC4)sc3c2)CC1`: the AC50 is 2.51 µM (active).

Take `O=C(NCCCN1CCOCC1)c1cc(C(=O)C2CC2)c[nH]1`: the AC50 result is “inactive”.

As for `Cc1nc2cnc(N(C)C)nc2n(Cc2cccs2)c1=O`, the AC50 entry was “inactive”.

As to `Cc1nc2cccc([N+](=O)[O-])c2n1CCCN(C)C`, the activity, negative = inhibition was -4.5% [at 11.4 µM].

Take `N=C(N)S[C@H]1c2ccccc2-c2cc([N+](=O)[O-])ccc21`: the activity, negative = inhibition is -26% [at 11.4 µM].

With `COC(=O)c1sccc1-c1ccc(C(=O)Nc2cccc(Cl)c2)o1`, the AC50 was 10 µM (active).

Turning to `COCCNC(=O)c1onc(CSc2cccc(Cl)c2)c1C(=O)O`, the AC50 is 3.98 µM (active).

Regarding `Cc1ccc(C(C(=O)NCc2ccco2)N(C(=O)CNC(=O)c2cccs2)c2ccc(C)cc2C)cc1` (configuration not stated), the AC50 is 0.447 µM (active).

As to `c1cn(-c2ncnc3ccc(-c4ccoc4)cc23)cn1`, the activity, negative = inhibition is -25.3% [at 2.29 µM].

Consider `COc1cc(OC)cc(C(=O)NC(=S)NCCc2ccccc2)c1`, for which the AC50 was 2.82 µM (active).

Take `Cc1nc(SCC(=O)Nc2c(C)nn(C)c2C)c2cnn(-c3ccccc3)c2n1`: the AC50 was 2.51 µM (active).

Regarding `CO[C@@H]1COC(=O)C/C=C\[C@H](C)[C@H](OC)COC(=O)[C@H]2CCCN2C(=O)C/C=C\[C@H]1C`, the activity, negative = inhibition was 13.8% [at 11.4 µM].

Consider `Cc1ccc(NS(=O)(=O)c2cc(C(=O)N3CCc4ccccc4C3)ccc2Cl)cc1`, for which the AC50 was 2.51 µM (active).

Regarding `O=[N+]([O-])c1ccc(CSc2ncnc3c2ncn3[C@@H]2O[C@@H](CO)[C@@H](O)[C@H]2O)cc1`, the AC50 result was “inactive”.

Consider `O=C(CCCn1c(=S)[nH]c2ccc(Br)cc2c1=O)N1CCN(c2ccccn2)CC1`, for which the AC50 was 3.16 µM (active).

On to `Cn1c(=O)c(-c2ccc(Cl)cc2)nc2cnc(Oc3ccccc3)nc21`, for which the AC50 result is “inactive”.

Turning to `COc1ccc(-n2c(C)nn(C)c2=O)cc1`, the AC50 entry is “inactive”.

As for `C[C@H]1NC(=O)NC1=O`, the AC50 result was “inactive”.

As to `Cc1ccc(S(=O)(=O)NC(=O)OC23COCN2COC3)cc1`, the activity, negative = inhibition is -0.0498% [at 11.4 µM].

Turning to `O=c1c(-c2ccc(O)cc2)coc2cc(O)ccc12`, the AC50 was 6.31 µM (active).

As for `CC1(C)[C@@H]2CC[C@]1(CC(=O)O)[C@H](Cl)C2`, the activity, negative = inhibition was 4.29% [at 11.4 µM].

In the case of `CCCC[S@@](=N)(=O)CC[C@@H](N)C(=O)O`, the AC50 entry was “inactive”.

Consider `Fc1ccc(Nc2ccnc(-c3ccoc3)n2)cc1`, for which the activity, negative = inhibition is 9.66% [at 2.29 µM].

`CN(CC(=O)O)Cc1c(O)c(Cl)cc(Cl)c1Cl`: the activity, negative = inhibition is 13.6% [at 11.4 µM].

`c1ccc(CNc2cc(-c3ccoc3)ncn2)cc1`: the activity, negative = inhibition was -12.4% [at 2.29 µM].

Regarding `NC(N)=Nc1nc2ccc([N+](=O)[O-])cc2[nH]1`, the activity, negative = inhibition is 9.74% [at 11.4 µM].

For the compound `C[C@]1(OC(=O)/C=C\c2ccccc2)C[C@@H](O)[C@@]2(O)C=CO[C@@H](O[C@H]3O[C@@H](CO)[C@@H](O)[C@@H](O)[C@@H]3O)[C@H]21`, the AC50 entry is “inactive”.

As to `Brc1cc2c(cc1/C=N/Nc1nc(N3CCCC3)nc(N3CCOCC3)n1)OCO2`, the AC50 was 7.08 µM (active).

In the case of `O=C(O)C(Cc1cccs1)C(=O)O`, the activity, negative = inhibition was -6.54% [at 11.4 µM].

Regarding `CCOC(=O)C1CCCN(S(=O)(=O)c2ccccc2)C1` (configuration not stated), the AC50 entry was “inactive”.

On to `O=S(=O)(N/N=C\c1cn(-c2ccccc2)nc1-c1ccccc1)c1ccccc1`, for which the AC50 is 4.47 µM (active).

Turning to `O=c1c(-c2ccccc2)nc2cnc(N3CCOCC3)nc2n1C[C@H]1CCCO1`, the AC50 entry is “inactive”.

Take `COCCCNC(=O)C1CCC(=O)N1Cc1ccccc1Cl` (configuration not stated): the AC50 was 5.62 µM (active).

Turning to `O=C(c1cc(C(F)(F)F)cc(C(F)(F)F)c1)N1CCC2(CC1)CN(Cc1ccncc1)C2`, the AC50 is 10 µM (active).

On to `N/C(CC/C(N)=N/O)=N\O`, for which the activity, negative = inhibition was -8.92% [at 11.4 µM].

As to `CCOc1nc(NC(C)C)nc(NC(C)C)n1`, the AC50 entry is “inactive”.

For the compound `Cc1cc(C)nc(Nc2n[nH]c(-c3cccc4ccccc34)n2)n1`, the AC50 entry is “inactive”.

Take `COC(=O)N1CCC2(CCCN(Cc3ccc(C#N)cc3)C2)CC1`: the half-maximal activity concentration (AC50) was 12.6 µM (active).

Take `COC(=O)[C@H](C)NC(=O)[C@@H](C)CO`: the activity, negative = inhibition is 10.7% [at 11.4 µM].

Take `COc1ccc(CNC(C)(C)C)cc1Cl`: the AC50 result was “inactive”.

For `O=C(O)c1ccc2c3c1cccc3c(=O)n1c3ccccc3nc21`, the concentration at half-maximal activity (AC50) is 0.158 µM (active).

Take `COCCNC(=O)CSc1nc2ccc(N3CCOCC3)cc2c(=O)n1Cc1ccc(OC)cc1`: the AC50 was 5.62 µM (active).

Take `O=C(NCC1CCCO1)/C(=C\c1ccco1)NC(=O)c1ccccc1` (configuration not stated): the AC50 result was “inactive”.

As for `COc1cccc(C2=CC(c3ccccc3)n3nnnc3N2)c1` (configuration not stated), the AC50 was 0.501 µM (active).

As for `CC(C)NCC[C@@H](O)c1cc2ccccc2o1`, the activity, negative = inhibition is 17.2% [at 11.4 µM].

As to `Clc1ccc(CC[C@H](Cn2ccnc2)Sc2c(Cl)cccc2Cl)cc1`, the AC50 is 0.0126 µM (active).

For `CCc1ccc(N2CC(C(=O)NC3=NCCS3)CC2=O)cc1` (configuration not stated), the AC50 was 12.6 µM (active).

Take `C[N+]1(CC(=O)OCCCc2ccccc2)CCOCC1`: the AC50 entry was “inactive”.

For the compound `COc1ccccc1CN1CC[C@@]2(CCCN(C(=O)c3cccn3C)C2)C1`, the AC50 entry was “inactive”.

Consider `Fc1ccc(Nc2ncncc2-c2ccoc2)cc1`, for which the activity, negative = inhibition was -24.6% [at 2.29 µM].

Consider `CN(C)CCO[C@@H](c1ccc(Cl)cc1)c1ccccn1`, for which the AC50 result is “inactive”.

`Clc1ccc(CSc2ncnc3c2ncn3[C@@H]2CCCCO2)cc1`: the activity, negative = inhibition is -17.8% [at 11.4 µM].

Regarding `COc1ccc(CCN(C)CCc2ccc(OC)c(OC)c2)cc1OC`, the AC50 entry was “inactive”.

In the case of `COc1ccc(C(C(=O)NC2CCCCC2)N(C(=O)c2sc(C)nc2C)c2ccc(C(C)=O)cc2)cc1` (configuration not stated), the AC50 entry was “inactive”.

In the case of `CCCCNC(=O)NS(=O)(=O)c1ccc(C(=O)OC(C)C)o1`, the AC50 is 2.82 µM (active).

On to `O=C(c1ccccc1)c1ccc(OCCn2cnc3ccccc3c2=O)cc1`, for which the half-maximal activity concentration (AC50) is 2.82 µM (active).

On to `c1cc(CSSCc2ccncc2)ccn1`, for which the AC50 was 1.58 µM (active).

Consider `CCC(C)C(NC(=O)OCc1ccccc1)C(=O)OCN1C(=O)c2ccccc2C1=O` (configuration not stated), for which the AC50 was 12.6 µM (active).

In the case of `Cc1cc(C)c(C(N)=O)c(NC(=O)Nc2ccccc2)n1`, the AC50 result is “inactive”.

`COc1ccc(S(=O)(=O)n2ccc(-c3cnc(-c4ccccc4)s3)n2)cc1`: the AC50 was 1.78 µM (active).

As to `CN1CCCN([C@@H](c2ccccc2)c2ccc(Cl)cc2)CC1`, the activity, negative = inhibition was 0.463% [at 25.6 µM].

Consider `CN1CCN(c2ncc3nc(-c4ccc(Cl)cc4)c(=O)n(Cc4ccc(F)cc4)c3n2)CC1`, for which the AC50 result was “inactive”.

As to `O=C1C2C3C=CC(C3)C2C(=O)N1c1ncn[nH]1` (configuration not stated), the AC50 entry was “inactive”.

Turning to `CCc1cc2c(nc1CC)CCN(CC/C(C)=N/OC[C@@H](C)[C@H](OCc1ccccc1)C(C)C)C2`, the activity, negative = inhibition was -5.74% [at 11.4 µM].

Take `CCNc1ncc2nc(C)c(=O)n(C[C@H]3CCCO3)c2n1`: the AC50 result was “inactive”.

Regarding `CO[C@@H]1COC(=O)[C@@H](CCSC)NC(=O)C/C=C\[C@@H](C)COC(=O)[C@H](C)NC(=O)C/C=C\[C@H]1C`, the activity, negative = inhibition was 10% [at 11.4 µM].

As to `COc1ccc2c(c1)C(c1ccc([N+](=O)[O-])cc1)=NNC(c1ccco1)=N2`, the AC50 was 14.1 µM (active).

As for `O=c1[nH]c(=O)c2nc3ccccc3nc2[nH]1`, the AC50 entry was “inactive”.

As to `Cc1noc(C)c1-c1ccc2ncnc(NCc3ccccc3)c2c1`, the activity, negative = inhibition is -8.92% [at 2.29 µM].

Consider `CCCCc1ccc(NC(=S)NCc2cccs2)cc1`, for which the AC50 is 12.6 µM (active).

Values taken from PubChem BioAssay AID1851 (National Center for Advancing Translational Sciences (NCATS), 2009).
